Screen size: about 87,000 compounds; about 360 (0.41%) were called active. What follows is part of a selection rich in actives, with near analogues and random picks from the rest. A number with no mark means an inactive call. Cut-off read from the data, not from the text of the source: active = cytotoxicity above about 50%; inactive = the rest.

In PubChem BioAssay AID620 (Sanford-Burnham Center for Chemical Genomics, 2007) one finds cytotoxicity data, which are given here for 40 molecules.

This assay can be described thus: cytotoxicity in HT1080 fibrosarcoma cells, cell-based, fluorescence readout (AID 620).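 Note: cells exposed to compound overnight then 4 h with Alamar Blue; 0% = vehicle DMSO and 100% = killing control.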 Conditions: HT1080 viability, at 10 µM, stronger effect = higher value.
As to `CCC(=NC1CC1)c1c(O)n(C2CCCCC2)c(=O)[nH]c1=O`, the cytotoxicity is 15.1%.

In the case of `Cc1nc2c(=O)n(C)c(=O)nc-2n(C)n1`, the cytotoxicity is 103% (active).

With `Cc1cccc(-n2c(O)c(C=NCCCN3CCOCC3)c(=O)[nH]c2=O)c1C`, the cytotoxicity is -0.3%.

Take `O=C1CC(N2CCC(n3c(=O)[nH]c4ccccc43)CC2)C(=O)N1Cc1ccccc1` (stereo not given): the cytotoxicity was 13.4%.

As for `CCOC(=O)c1c(C)n(CCN2CCN(C)CC2)c2ccc(OC)cc12`, the cytotoxicity was 9.6%.

With `CCOC(=O)C1C(=O)NC23CCCC2C1c1ccccc1O3` (stereo not given), the cytotoxicity is 13.5%.

As to `O=C(CN1C2CCC1CC(O)(c1cccnc1)C2)Nc1ccc2c(c1)OCO2` (stereo not given), the cytotoxicity was 2.5%.

As to `COc1ccc(CCNC(C)CCc2ccc(OC)cc2)cc1` (stereo not given), the cytotoxicity is -9.1%.

For the molecule `COc1ccc(C2C(C(=O)N3CCC4(CC3)OCCO4)c3cc(OC)c(OC)cc3C(=O)N2C)cc1` (stereo not given), the cytotoxicity was -12.7%.

In the case of `C[C@H]1CCC/C=C/C2C[C@H](O)CC2[C@H](O)/C=C/C(=O)O1` (stereo not given in full), the cytotoxicity is 83.3% (active).

Consider `CC1=CC(=C2C(=O)NC(=S)NC2=O)C=C(C(F)(F)F)N1C`, for which the cytotoxicity is 1.5%.

As for `COC(=O)[C@@H]1[C@@H](C(=O)OC)C2(c3ccccc3-c3ccccc32)N(c2ccc(Cl)cc2)N1C#N`, the cytotoxicity was 2.6%.

Regarding `CCOP(=O)(C#CC(C)(C)C)C(O)(c1ccccc1)C(F)(F)F` (stereo not given), the cytotoxicity is 6.8%.

On to `CCCCn1c(=O)c(C(=O)NCc2ccncc2)c(O)c2ccccc21`, for which the cytotoxicity is 4.9%.

For `COC(=O)CC1NC2CCCCC2NC1=O` (stereo not given), the cytotoxicity was 3.2%.

As for `c1cc2n(c1)-c1c(ccc3c1OCO3)CNC2c1ccc2c(c1)OCO2` (stereo not given), the cytotoxicity is 3.4%.

Turning to `COc1ccc(C2NCc3ccc4c(c3-n3cccc32)OCO4)cc1O` (stereo not given), the cytotoxicity is 67.8% (active).

In the case of `COC(=O)C1CN(C#N)N(c2ccc(Cl)cc2)C12c1ccccc1-c1ccccc12` (stereo not given), the cytotoxicity is 84.3% (active).

For the molecule `CCC(=NCCc1c[nH]c2ccccc12)c1c(O)n(C)c(=O)n(C)c1=O`, the cytotoxicity was 3.2%.

With `CCOC(=O)C1SC2(C(F)F)CC1(O)c1c(c(OC)c3occc3c1OC)O2` (stereo not given), the cytotoxicity is 5.2%.

In the case of `C[C@H]1CCC[C@@H](O)CCC/C=C/c2cc(O)cc(O)c2C(=O)O1`, the cytotoxicity was 12.8%.

Take `COC(=O)C[C@]1(C(=O)OC)CN(C#N)N(c2ccc(Cl)cc2)C12c1ccccc1-c1ccccc12`: the cytotoxicity is 93.9% (active).

For `O=C(Nc1ccc(Cl)cc1)Nc1nccs1`, the cytotoxicity was 61.1% (active).

Consider `COc1ccccc1N1C(=O)NC(=O)C(CCc2ccncc2)(CCc2ccncc2)C1=O`, for which the cytotoxicity is -6.4%.

For `O=C1CN=C(c2ccccc2)c2oc3ccc(Br)cc3c2N1`, the cytotoxicity is 8.1%.

On to `CC(=O)c1cccc(NC2=NCC(C)S2)c1` (stereo not given), for which the cytotoxicity is 1.4%.

Regarding `COc1cccc(OC)c1C1=NCC(=O)Nc2c1oc1ccc(Br)cc21`, the cytotoxicity was 64.8% (active).

`CCN(CC)c1ccc(N=Cc2c(O)n(-c3ccc(OC)cc3)c(=O)[nH]c2=O)cc1`: the cytotoxicity is 0.4%.

With `CON(C)C(=O)Nc1ccc(Cl)cc1`, the cytotoxicity was 1.8%.

Take `CC(C)CCP(=O)(O)c1ccccc1`: the cytotoxicity is 0.8%.

Take `CCC(=Nc1ccc2c(c1)CCC2)c1c(O)n(C2CCCCC2)c(=O)[nH]c1=O`: the cytotoxicity is -1.6%.

On to `O=c1c2ccccc2[nH]c(=S)n1-c1ccc2c(c1)OCO2`, for which the cytotoxicity is -0.8%.

For `C=CCn1c(O)c(C=NCCCOc2ccc(CC)cc2)c(=O)[nH]c1=S`, the cytotoxicity is -6.1%.

Turning to `CC(=O)Nc1ccc(S(=O)(=O)NC(CC(=O)N2CCC3(CC2)OCCO3)C(C)C)cc1` (stereo not given), the cytotoxicity was 4.2%.

Consider `OC1(CN2CCOCC2)C2CC3CC(C2)CC1C3` (stereo not given), for which the cytotoxicity is -20.1%.

`CCCN1CC(C)C(OC(C)=O)(c2ccccc2)CC1C` (stereo not given): the cytotoxicity is 1.2%.

For the molecule `O=c1[nH]c2ccccc2n1C1CCN(CCCC(c2ccc(F)cc2)c2ccc(F)cc2)CC1`, the cytotoxicity is 91.3% (active).

As for `COc1ccc(C2NCc3ccc4c(c3-n3cccc32)OCO4)cc1OC` (stereo not given), the cytotoxicity was -2.8%.

Take `O=C1CC(N2CCC(n3c(=O)[nH]c4ccccc43)CC2)C(=O)N1c1ccc(F)cc1` (stereo not given): the cytotoxicity is 2%.

With `C[C@H]1CCCC(=O)CCC/C=C/c2cc(O)cc(O)c2C(=O)O1`, the cytotoxicity is -0.7%.
